Compound activity: PubChem BioAssay, National Center for Advancing Translational Sciences (NCATS)
Shown are actives, neighbours in structure and some others; about 12% of the full set was active somewhere.
L3MBTL1 block – inhibitors of human L3MBTL1. Q9Y468. AlphaScreen L3MBTL1–H3K9me1 peptide binding. Potency, µM (titrated, usually from 57.1 µM), usual class: inhibitors. hit rate 0.66% among 230,000. AID 485360; also: nearly all actives have a fitted effect of over 60% in size
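L3MBTL1 50 nM + b-AHA-H3(1-15)K9me1 75 nM, 30 min RT; compound added, 30 min RT; streptavidin donor/Ni-chelate acceptor beads 10 ug/mL each final, 30 min RT dark; AlphaScreen read.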
JMJD2A Tudor – blocks the human JMJD2A Tudor domain; O75164; AlphaScreen JMJD2A-Tudor / H3K4me3 peptide binding; Potency, µM (series often up to 114 µM), hits mostly inhibitors; hit rate 4.4% among 390,000; AID 504339; also: nearly all actives have a fitted effect of over 50% in size
BAZ2B block – BAZ2B (human) inhibition; Q9UIF8; AlphaScreen BAZ2B-H3K14Ac peptide displacement; Potency, µM (doses to about 114 µM), usual class: inhibitors; hit rate 4.4% among 360,000; also: nearly all actives have a fitted effect of over 60% in size
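AlphaScreen luminescence quantifies BAZ2B engagement of H3K14Ac peptide; the protein and biotinylated peptide are both at 50 nM final, buffer PBS pH 7.4 with 0.01% Tween-20, all steps at room temperature.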
Sfp inh – inhibitors of Bacillus subtilis Sfp phosphopantetheinyl transferase; Potency, µM, actives largely listed as inhibitors; Q9F4F7; Biochemical Sfp PPTase activity, qHTS; hit rate 3.5% among 310,000; AID 1490;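 also: the enzyme is Sfp with the accession as filed and its product quenches rhodamine fluorescence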
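Compounds were incubated with enzyme (final 15 nM) for 15 min at room temperature before substrate addition started the reaction. Fluorescence at 525 nm excitation, 598 nm emission was recorded immediately and after 30 minutes.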
HP1b chromo inh – blocks HP1-beta chromodomain binding to methylated histone tails; AlphaScreen HP1-beta / biotin-H3K9me3 peptide binding; Potency, µM (top dose mostly 114 µM), usual class: inhibitors; hit rate 0.56% among 390,000; also: nearly all actives have a fitted effect of over 70% in size
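AlphaScreen: HP1-beta (50 nM) preformed 30 min with biotin-H3(1-18)K9me3 peptide (50 nM) in PBS pH 7.4, 0.01% Tween-20. Compound added for 30 min at RT, then streptavidin donor/nickel chelate acceptor beads (10 ug/mL) for 30 min.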
G9a block – inhibitors of human histone lysine methyltransferase G9a; Q96KQ7; G9a H3K9 monomethylation, AlphaScreen, 2 h; Potency, µM (series often up to 102 µM), usual class: inhibitors; hit rate 8.8% among 350,000; AID 504332; also: nearly all actives have a fitted effect of over 75% in size
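AlphaScreen detection with an anti-monomethyl H3K9 antibody quantified product after a 2 h room-temperature reaction containing 500 nM biotinylated H3K9 peptide, 20 µM SAM and 20 nM enzyme, which had been preincubated 15 min with compound.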
Hits are given with their value; [ ] = dose if it differs, or a comment. Calls follow the shape of the dose curve; as a rule, active = well fitted curve in the direction sought with a large enough effect; inconclusive = small, poorly fitted or top-dose-only effect, or another doubt; inactive = no such curve, though single readings can be large; an effect the other way counts as inactive or inconclusive.

How did Cc1c(CN2CCCC(C)C2)c(O)n(CCO)c(=O)c1C#N (stereo unspecified) do in these assays?
L3MBTL1 block: inactive; JMJD2A Tudor: inactive; BAZ2B block: inactive; Sfp inh: inactive; HP1b chromo inh: inactive

Results for COc1ccc(NC(=O)CN(C)C(=O)CCCc2c[nH]c3ccccc23)cc1 ?
L3MBTL1 block: inactive; JMJD2A Tudor: inconclusive; BAZ2B block: inconclusive; HP1b chromo inh: inactive; G9a block: 44.7µM

Results for COCCCNC(=S)NNC(=O)c1csc(C)n1 ?
L3MBTL1 block: inactive; JMJD2A Tudor: inactive; BAZ2B block: 79.4µM; Sfp inh: inactive; HP1b chromo inh: inactive; G9a block: inactive

Results for c1ccc(-c2cc(-c3nn4c(-c5ccco5)nnc4s3)c3ccccc3n2)cc1 ?
L3MBTL1 block: inactive; JMJD2A Tudor: inconclusive; BAZ2B block: inactive; Sfp inh: inconclusive; HP1b chromo inh: inactive; G9a block: inconclusive

How did COc1ccc(CNc2ncnc3ccc(-c4ccoc4)cc23)c(OC)c1 do in these assays?
Sfp inh: inactive; G9a block: inactive[0.501 µM]

What do the screens show for `COc1ccc(/C=C2\CCc3c2nc2ccccc2c3C(=O)O)cc1OC`?
L3MBTL1 block: inconclusive; JMJD2A Tudor: inactive; BAZ2B block: inactive; Sfp inh: inactive; HP1b chromo inh: inactive; G9a block: inconclusive

Results for COc1ccc(CNC(=O)CSc2ncc(S(=O)(=O)c3ccc(C)c(Cl)c3)c(=O)[nH]2)cc1 ?
JMJD2A Tudor: inactive; BAZ2B block: inactive; HP1b chromo inh: inactive; G9a block: inactive

How did O=C(NC1CC(=O)N(c2ccc(Cl)cc2)C1)C(=O)c1c[nH]c2ccccc12 (stereo unspecified) do in these assays?
JMJD2A Tudor: inactive; BAZ2B block: inactive; HP1b chromo inh: inactive; G9a block: inactive

How did COc1ccc(NC(=O)O/N=C2/CCCc3ccc(OC)cc32)cc1 do in these assays?
L3MBTL1 block: inactive; JMJD2A Tudor: 14.1µM; BAZ2B block: inactive; Sfp inh: inactive; HP1b chromo inh: inactive; G9a block: inactive

How did O=C(CNC(=O)c1ccccc1)NCCc1ccc(O)c(O)c1 do in these assays?
BAZ2B block: inactive; Sfp inh: 50µM; G9a block: 8.9µM

What do the screens show for `O=C(O)CCCCCN1C(=O)/C(=C\c2ccncc2)SC1=S`?
L3MBTL1 block: inactive; JMJD2A Tudor: inactive; BAZ2B block: inactive; Sfp inh: inactive; HP1b chromo inh: inactive; G9a block: inactive

How did C/C(=C\COc1c2ccoc2cc2oc(=O)ccc12)CCC(O)C(C)(C)O (stereo unspecified) do in these assays?
Sfp inh: inactive

How did Cc1cc(C)c(NC(=O)C2CCN(c3nc4ccccc4n4cccc34)CC2)c(C)c1 do in these assays?
JMJD2A Tudor: inconclusive; BAZ2B block: inactive; HP1b chromo inh: inactive; G9a block: inconclusive

How did Cc1cc(CNC(=O)[C@H](C)[C@@H]2C[C@@]2(C)[C@@H](NC(=O)OCc2ccccc2)c2ccccc2)nn1C do in these assays?
L3MBTL1 block: inactive; JMJD2A Tudor: inactive; BAZ2B block: inactive; Sfp inh: inactive; HP1b chromo inh: inactive; G9a block: 56.2µM

How did Cc1cc(OCC(=O)N2CCC[C@@H]2C(=O)O)c2c(C)c(C)c(=O)oc2c1 do in these assays?
L3MBTL1 block: inactive; JMJD2A Tudor: inactive; BAZ2B block: inactive; Sfp inh: inactive; HP1b chromo inh: inactive; G9a block: inactive

Results for Cc1ccc(C)c2c(N)c3c(nc12)CCCCC3 (tested in a mixture with another compound) ?
JMJD2A Tudor: inactive; BAZ2B block: inactive; Sfp inh: inactive; HP1b chromo inh: inactive; G9a block: 44.7µM

Results for Cc1ccc2sc(N(CCCN(C)C)C(=O)c3ccc(S(=O)(=O)N(C)C)cc3)nc2c1C ?
JMJD2A Tudor: inactive; Sfp inh: inactive; HP1b chromo inh: inactive; G9a block: inconclusive

What do the screens show for `Cc1cccn2c(=O)c3cc(C(=O)NCc4ccco4)c(=N)n(CCc4ccccc4)c3nc12`?
JMJD2A Tudor: inconclusive; BAZ2B block: inactive; Sfp inh: 89µM; HP1b chromo inh: inactive; G9a block: inactive

Results for COc1ccc(/C=C2\C(=O)ON=C2c2cccc([N+](=O)[O-])c2)cc1 ?
BAZ2B block: inconclusive; Sfp inh: 56.2µM; G9a block: 17.8µM

What do the screens show for `C=CCn1c(SCC(=O)O)nnc1-c1ccc(C(C)(C)C)cc1`?
L3MBTL1 block: inactive; JMJD2A Tudor: inactive; BAZ2B block: inactive; Sfp inh: inactive; HP1b chromo inh: inactive; G9a block: 32µM

What do the screens show for `COCC(C)n1c(C)cc(C(=O)COC(=O)c2cccn2C)c1C` (stereo unspecified)?
L3MBTL1 block: inactive; JMJD2A Tudor: inactive; HP1b chromo inh: inactive

How did COc1ccc(Cn2c(C(=O)O)c(CNC3CCC(C)CC3)c3ccc(C)cc32)cc1 (stereo unspecified) do in these assays?
JMJD2A Tudor: inactive; BAZ2B block: inconclusive; HP1b chromo inh: inactive; G9a block: inconclusive

How did CCCc1cc(C(=O)Nc2c(C)nn(Cc3ccc(Cl)c(Cl)c3)c2C)no1 do in these assays?
JMJD2A Tudor: inactive; BAZ2B block: inactive; HP1b chromo inh: inactive; G9a block: inactive

What do the screens show for `Cc1ccc(NC(=S)/C(=C(\[O-])c2ccc(Cl)s2)[n+]2cccc(CO)c2)cc1C`?
L3MBTL1 block: inactive; JMJD2A Tudor: 50.1µM; BAZ2B block: inactive; Sfp inh: 25.1µM; HP1b chromo inh: inconclusive; G9a block: 44.7µM

How did CCN(CC)CCOC(=O)c1ccc(NC(=O)CCCN2C(=O)/C(=C/c3cccs3)SC2=S)cc1 do in these assays?
JMJD2A Tudor: 40µM; BAZ2B block: inactive; Sfp inh: inconclusive; HP1b chromo inh: inconclusive

How did CC(C)[C@@H](CC(=O)N[C@@H]1CCCC[C@H]1C(=O)N[C@H](CC(=O)N[C@@H](CCC(=O)O)CC(=O)O)Cc1c[nH]c2ccccc12)NC(=O)C[C@H](Cc1c[nH]c2ccccc12)NC(=O)[C@@H]1CNCC[C@H]1N do in these assays?
Sfp inh: inactive

How did CC(C)(C)OC(=O)N1CCc2nc(N3CCN(c4ncccn4)CC3)ncc2C1 do in these assays?
JMJD2A Tudor: inactive; BAZ2B block: inactive; HP1b chromo inh: inactive; G9a block: inactive

What do the screens show for `CCc1cccc(NC(=O)CSc2ncc3c(n2)-c2ccccc2N(Cc2ccccc2C)S3(=O)=O)c1`?
JMJD2A Tudor: inactive; BAZ2B block: inactive; HP1b chromo inh: inactive; G9a block: inactive

What do the screens show for `CC(C)(C)[C@@H](O)C(Cc1ccc(Cl)cc1)n1cncn1` (stereo partly specified)?
Sfp inh: inactive

How did Oc1[nH]c(=S)sc1/C=C1\C(c2ccccc2)=Nc2ccccc21 do in these assays?
L3MBTL1 block: inactive; JMJD2A Tudor: 15.8µM; BAZ2B block: inconclusive; Sfp inh: inactive; HP1b chromo inh: inactive; G9a block: 2.51µM

What do the screens show for `CN(CCCc1cnc[nH]1)C(=S)NCCCN(Cc1ccc(Cl)cc1)c1ccc(Br)cn1`?
JMJD2A Tudor: 31.6µM; HP1b chromo inh: inconclusive

What do the screens show for `O=C(OC1CCCCC1)c1ccc2c(c1)C1C=CCC1C(C(=O)O)N2` (stereo unspecified)?
L3MBTL1 block: 3.2µM; BAZ2B block: 7.1µM; Sfp inh: inactive; G9a block: inconclusive

How did Cc1nccn1CC(=O)N/N=C/c1ccccc1O do in these assays?
L3MBTL1 block: inactive; JMJD2A Tudor: 56.2µM; BAZ2B block: 44.7µM; Sfp inh: inactive; HP1b chromo inh: inactive
